PubChem BioAssay (NCATS)
Some of the results follow. Where a call stands in place of a potency, no number is given. Records with an inconclusive call do not appear. Calls of active or inactive are those of the source. Calls come from the whole dose curve; as a rule, active = well fitted inhibition curve with a large enough effect; inconclusive = small, poorly fitted or top-dose-only effect; inactive = flat fitted curve, though single readings scatter.

What follows are compounds tested against Luciferin 4-monooxygenase (Photinus pyralis) (UniProt P08659) (assay: qHTS screen for small molecules that inhibit ELG1-dependent DNA repair: Hit Confirmation in Biochemical Luciferin Assay (AID 624253)). Settings: purified firefly luciferase, luminescence counter-screen; series mostly up to 57.5 µM.
From the text: Cancer cells divide rapidly compared to normal cells in the body. During cell division, cancer cells need to duplicate their genome by DNA replication. The failure of genome duplication leads to cancer cells' death. Therefore, inhibitors of DNA replication could specifically kill cancer cells. Based on this concept, many chemotherapeutic agents were developed and have been used to treat cancer patients. However, there are a limited number of agents available in the clinical setting, and some of those that do exist have low efficacy and severe side effects. Therefore, if we can find the compounds that effectively block DNA replication either by directly damaging DNA or by inhibiting other cellular mechanisms, the options for cancer treatment will be broadened. With this in mind, we developed a quantitative high-throughput ELG1-luciferase reporter gene assay. Small molecules that specifically block ELG1 function in response to DNA damage can be identified by monitoring the suppression of luciferase activity. Since ELG1 defines a pathway for repairing DNA damage, agents blocking ELG1 function can be used to sensitize cancer cells to chemotherapeutic agents whose mechanism of action involves the induction of DNA damage. NIH Molecular Libraries Probe Production Network [MLPCN] NIH Chemical Genomics Center [NCGC] MLPCN Grant: R03 MH092164 Assay Provider: Kyungjae Myung, NHGRI, NIH
3 uL of substrate reagent will be pipetted into each well in 1536-well white, solid-bottom plates using a FRD dispenser, followed by addition of 23 nL of DMSO or compounds by pintool. After compound addition, 1 µL of luciferase will be added into the wells. The plates will be read in a ViewLux CCD-based plate reader.
Potency is the fitted concentration of half-maximal effect.

| Structure (SMILES) | Potency |
| --- | --- |
| Cc1ccccc1NC(=O)CSc1nc2ccc(Nc3nc(N4CCOCC4)nc(N4CCOCC4)n3)cc2s1 | inactive |
| O=C(Nn1c(SCc2ccc([N+](=O)[O-])cc2)nc2ccccc2c1=O)c1ccc(F)cc1 | 16.4 µM (active) |
| CC(=O)N1CCc2cc(Br)cc(S(=O)(=O)CCC(=O)Nc3c(C)n(C)n(-c4ccccc4)c3=O)c21 | inactive |
| COc1ccc(NC(C)=O)cc1NC(=O)CN1CCN(C2c3ccccc3-c3ccccc32)CC1 | inactive |
| O=C(C1CCCN(S(=O)(=O)c2ccccc2)C1)N1CCN(c2ccc(F)cc2)CC1 (stereo not given) | inactive |
| COc1ccc(CSc2nc(N3CCOCC3)c3c(c2C#N)CC(C)(C)OC3)cc1 | inactive |
| COc1ccc(NC(=O)c2sc3nc(C)nc(N4CCN(c5ccccn5)CC4)c3c2C)c(OC)c1 | inactive |
| Cc1ccc(Nc2nc(N3CCOCC3)nc(N3CCOCC3)n2)cc1Cl | inactive |
| CS(=O)c1ccc(/C=C2\C=Cc3ccccc32)cc1 (stereo not given) | 1.03 µM (active) |
| COc1ccc(NC(=O)C2CCC(CNc3c(N4CCCCC4)c(=O)c3=O)CC2)c(OC)c1 (stereo not given) | inactive |
